In PubChem BioAssay (NCATS):
Inconclusive results are not listed. Activity calls are given as the source filed them. Unless noted, calls come from the whole dose curve; as a rule, active = well fitted curve in the direction sought with a large enough effect; inconclusive = small, poorly fitted or top-dose-only effect, or another doubt; inactive = no such curve, though single readings can be large; an effect the other way counts as inactive or inconclusive. Where a SMILES comes first, the peptide text is derived from it. [ ]: non-standard residue; d: D form. The star is where a group is joined. Benzoyl(4-tBu) = CC(C)(C)c1ccc(C(=O)*)cc1; Lys(Et2) = CCN(CC)CCCC[C@H](N)C(=O)O

Tests used:
[1] = qHTS to identify inhibitors of the type 1 interferon - major histocompatibility complex class I in skeletal muscle: primary screen against the NCATS Mechanism Interrogation Plate v5.0 (MIPE) Libary (AID 1347411); note: nearly all actives have a fitted effect of over 65% in size; note: potency is the fitted concentration of half-maximal effect
Method in brief: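 IFN-beta-driven (4 ng/ml) HLA-B-HiBit expression in CRISPR-tagged C25cl48 myoblasts; compounds 11-pt, 1:3, max 46 uM, 24 hr exposure; lytic NanoLuc complementation luminescence.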

[2] = Primary qHTS for inhibitors of nuclear receptor binding SET domain protein 2 (NSD2) in an isogenic RCH-ACV NSD2 p.E1099K mutant (9B) (AID 1645876); note: nearly all actives have a fitted effect of over 70% in size; note: potency is the fitted concentration of half-maximal effect
[3] = Primary qHTS for inhibitors of nuclear receptor binding SET domain protein 2 (NSD2) in an RCH-ACV wild type WT cells (2C) (AID 1645877); note: nearly all actives have a fitted effect of over 70% in size; note: potency is the fitted concentration of half-maximal effect
[4] = molecular target: Glutathione peroxidase 1 (Homo sapiens) (UniProt P07203); experiment: Primary qHTS Assay for Inhibitors of Recombinant Selenoprotein Glutathione Peroxidase 1 (GPX1) (AID 1845191); note: nearly all actives have a fitted effect of over 65% in size
Method in brief: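 GPX1 10 nM, GR 100 nM, GSH 1 mM, NADPH 0.5 mM, CHP 0.5 mM (final). 30-min cpd preincubation, RT. Ex340/Em450 read t=0, t=15 min.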

[5] = qHTS drug screen for cell cycle checkpoint inhibitors in PARPi-resistant BRCA-mutant ovarian cancer cell lines. (AID 1963452; calls by dose curve); conditions: PEO1/OlaR viability, CellTiter-Glo luminescence, 96 h, stronger effect = lower value
Method in brief: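 PEO1, PEO4 and PEO1/OlaR ovarian cancer cells, 600 per well, exposed 96 h at 37C to a dilution series. Viability read by CellTiter-Glo luminescence, normalized to DMSO and empty wells; activity summarized as Z-AUC.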

[6] = molecular target: Phospholipid hydroperoxide glutathione peroxidase GPX4 (Homo sapiens) (UniProt P36969); experiment: Primary qHTS Assay for Inhibitors of Recombinant Selenoprotein Glutathione Peroxidase 4 (GPX4) (AID 1845192); conditions: outcome: dose series up to 50 µM unless noted; note: nearly all actives have a fitted effect of over 65% in size; note: potency is the fitted concentration of half-maximal effect
Method in brief: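 qHTS, GR-coupled: GPX4 200 nM + cpd 30 min RT → GSH 1 mM, NADPH 0.5 mM, GR 100 nM → CHP 0.5 mM start; fluor 340/450 at t0 and t15 min; no-enzyme wells as control.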

[7] = NCATS anti-infectives library activity on HEK293 viability as a counter-qHTS vs the C. elegans viability qHTS (AID 1745854);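 note: HEK293 cells exposed to compounds for 24 hr before the viability read; % is set by controls: 0 for no effect and ±100 for the full control effect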
Method in brief: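 Compound titrations (final up to 41.7 uM) were incubated with HEK293 cells for 24 hr at 37C under 5% CO2. Viable cells were quantified with CellTiter-Glo after 10 min at ambient temperature.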

[8] = measured here: PEO1 parental Z-AUC

Chain of Phospholipid hydroperoxide glutathione peroxidase GPX4 (Homo sapiens) (P36969 whole entry, looked up): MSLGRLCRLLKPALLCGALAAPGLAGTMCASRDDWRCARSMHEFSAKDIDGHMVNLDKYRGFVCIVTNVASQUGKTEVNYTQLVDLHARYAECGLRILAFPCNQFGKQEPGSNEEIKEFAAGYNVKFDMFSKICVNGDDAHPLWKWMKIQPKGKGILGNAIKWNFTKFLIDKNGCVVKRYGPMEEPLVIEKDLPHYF
Chain of Glutathione peroxidase 1 (Homo sapiens) (P07203 whole entry, looked up): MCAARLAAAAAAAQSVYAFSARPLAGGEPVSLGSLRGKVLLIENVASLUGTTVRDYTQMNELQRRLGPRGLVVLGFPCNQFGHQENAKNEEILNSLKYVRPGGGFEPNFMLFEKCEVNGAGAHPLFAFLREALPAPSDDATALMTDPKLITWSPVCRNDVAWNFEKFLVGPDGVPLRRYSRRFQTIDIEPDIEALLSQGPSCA

| SMILES | Potency [1] | Potency [2] | Potency [3] | Potency [4] | Z-AUC [5] | Z-AUC [5, 8] | Z-AUC ([5]; measured here: PEO4 Z-AUC) | Potency [6] | Potency [7] |
| --- | --- | --- | --- | --- | --- | --- | --- | --- | --- |
| NCC(=O)Nc1cncc(-c2nn3c(=O)cc(N4CCNCC4)nc3s2)c1 | inactive | inactive | inactive | inactive | 0.673 (inactive) | 0.487 | 1.13 |  |  |
| O=c1c(-c2ccc(O)cc2)coc2c([C@@H]3O[C@H](CO)[C@@H](O)[C@H](O)[C@H]3O)c(O)ccc12 | inactive | inactive | inactive |  | 1.23 (inactive) | 1.96 | 1.37 |  |  |
| CCC(=O)O[C@]1(C(=O)CO)CC[C@H]2[C@@H]3CCC4=CC(=O)CC[C@]4(C)[C@H]3CC[C@@]21C | inactive | inactive | inactive |  | 1.13 (inactive) | 0.73 | 1.13 | inactive |  |
| O=S(=O)(Nc1ccc(-c2cccnc2)c2cccnc12)c1cccc(C(F)(F)F)c1 | 8.29 µM (active) | 7.42 µM (active) | 7.42 µM (active) |  | 0.456 (inactive) | 0.0874 | 0.396 | inactive |  |
| N=C1CCCN1Cc1[nH]c(=O)[nH]c(=O)c1Cl | inactive | inactive | inactive |  | -0.424 (inactive) | 0.0295 | -0.23 | inactive |  |
| CS(=O)(=O)c1ccc(-c2cnc(NCc3ccco3)n3cnnc23)cc1 | inactive | inactive | inactive |  | 1.04 (inactive) | 0.794 | 1.01 |  |  |
| O=c1oc2c(C3OCCCO3)c(O)ccc2c2c1CNCC2 | inactive | inactive | inactive |  | 0.112 (inactive) | -0.774 | -0.202 | 14.3 µM (active) |  |
| CC(=O)O/N=C1\C(=O)N(Cc2cc(Cl)ccc2Cl)c2ccc(Cl)cc21 | 14.7 µM (active) | 5.9 µM (active) |  | inactive | 1.65 (inactive) | 1.54 | 1.73 |  | inactive |
| CCN(CC)CCCC[C@H](NC(=O)[C@H](CC(C)C)NC(=O)[C@H](C)NC(=O)[C@H](Cc1ccccc1)NC(=O)c1ccc(C(C)(C)C)cc1)C(=O)N[C@@H](CO)C(=O)OC ({Benzoyl(4-tBu)}-FAL[Lys(Et2)]S-OMe) | inactive | inactive | inactive | inactive | -0.334 (inactive) | 0.227 | -0.0734 |  |  |
| CC(C)Oc1ccc(-c2nc(-c3cccc4c3CC[C@@H]4NCCO)no2)cc1C#N | inactive | 14.8 µM (active) | 18.6 µM (active) | inactive | -0.0463 (inactive) | 0.729 | 1.1 |  |  |
| COc1nc(N)nc2c1ncn2C1OC(CO)C(O)C1O (stereo unspecified) | inactive | 5.25 µM (active) |  | inactive |  |  |  | inactive |  |
| CCN(CC)C(=O)Cc1csc(NS(=O)(=O)c2cccc(Cl)c2C)n1 | inactive | inactive | inactive | inactive | 0.874 (inactive) | 0.835 | 0.952 |  |  |
| NC(CC1c2ccccc2Oc2ccccc21)(C(=O)O)C1CC1C(=O)O (stereo unspecified) | inactive | inactive | inactive | inactive | -0.154 (inactive) | 0.493 | 0.591 |  |  |
| O=C1NC(=O)[C@@H](c2cn3c4c(cccc24)CCC3)[C@@H]1c1c[nH]c2ccccc12 | inactive | 1.32 µM (active) | 1.05 µM (active) |  | 0.925 (inactive) | 0.797 | 0.765 |  |  |
| Cc1[nH]cnc1CN1CCN(C(=O)N[C@@H](CC(C)C)C(=O)O)[C@@H](Cc2ccccc2)C1=O | inactive | inactive |  | inactive | -0.059 (inactive) | 0.199 | 0.0254 | inactive |  |
| C=CC(=O)Nc1cccc(Oc2nc(Nc3ccc(N4CCN(C)CC4)c(F)c3)nc3[nH]ccc23)c1 | 20.8 µM (active) | 1.48 µM (active) | 1.32 µM (active) |  | -1.38 (inactive) | -0.613 | -0.658 | inactive |  |
